# Records with an inconclusive call do not appear. A call without a number means that no potency is given here. Unmarked numbers belong to inactive results. Active and inactive are the calls of the source. Unless noted, calls come from the whole dose curve.
# Columns and labels:
# [1] = qHTS assay to identify small molecule agonists of the vitamin D receptor (VDR) signaling pathway - cell viability counter screen (AID 743224; active = well fitted curve in the direction sought with a large enough effect in the repeat runs; an effect the other way counts as inactive or inconclusive; note: series mostly up to about 63 µM; nearly all actives have a fitted effect of over 50% in size)
# In short: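 Counter screen for cytotoxicity: VDR-bla cells at 2,000 cells/well, 16 h compound exposure, then CellTiter-Glo luminescence after the beta-lactamase measurement.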
# [2] = qHTS assay to identify small molecule agonists of the NFkB signaling pathway (AID 1159509; active = well fitted curve in the direction sought with a large enough effect in the signal ratio in the repeat runs, not every such curve was filed as active; the % refers to the signal ratio; note: series mostly up to about 61 µM)
# In short: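 Beta-lactamase reporter assay run in quantitative high-throughput format on an NF-kB-responsive ME-180 line, with 5 hr compound treatment and a FRET-based blue/green fluorescence readout.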
# [3] = qHTS assay to identify small molecule agonists of the NFkB signaling pathway - cell viability counter screen (AID 1159515); note: series mostly up to about 61 µM; nearly all actives have a fitted effect of over 55% in size
# In short: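 Counter screen run alongside the NFkB-bla agonist assay: ME-180 reporter cells exposed to compounds for 5 hr, then lysed with CellTiter-Glo in the same wells. Luminescence, read after 30 min, reflects viable cells.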
# [4] = qHTS assay to identify small molecule agonists of the endoplasmic reticulum stress response signaling pathway (AID 1159516; active = well fitted activation curve with a large enough effect in the signal ratio in the repeat runs, not every such curve was filed as active; the % refers to the signal ratio)
# In short: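 For this screen, HeLa cells stably carrying beta-lactamase under the ER stress response element received test compounds, positive controls or DMSO for 5 hr at 37 C; B/G FRET substrate was then added and dual-wavelength emission recorded.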
# [5] = qHTS assay to identify small molecule agonists of the endoplasmic reticulum stress response signaling pathway - cell viability counter screen (AID 1159517); note: nearly all actives have a fitted effect of over 50% in size; note: potency is the fitted concentration of half-maximal effect
# In short: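 Cytotoxicity of test compounds toward ESRE-bla HeLa cells was assessed after 5 hr exposure. The luminescent CellTiter-Glo signal was measured 30 min after reagent addition.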
# [6] = qHTS assay to identify small molecule antagonists of the retinoid-related orphan receptor gamma (ROR-gamma) signaling pathway - cell viability counter screen (AID 1159520; active = well fitted curve in the direction sought with a large enough effect in the repeat runs; an effect the other way counts as inactive or inconclusive; note: nearly all actives have a fitted effect of over 50% in size)
# In short: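 Tet-on ROR gamma CHO cells (1,000/well) were plated 4 hr, given compounds in DMSO for 2 hr at 37 C, then induced with 1 uM final doxycycline for 16 hr. Viability was read as ATP by CellTiter-Glo luminescence after 30 min.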
# [7] = target: Nuclear receptor ROR-gamma (Homo sapiens) (UniProt P51449); assay: qHTS assay to identify small molecule antagonists of the retinoid-related orphan receptor gamma (ROR-gamma) signaling pathway (AID 1159521; active = well fitted curve in the direction sought with a large enough effect in the repeat runs; an effect the other way counts as inactive or inconclusive;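 note: CHO cells with doxycycline inducible ROR-gamma driving an RORE luciferase reporter; top concentration of the series differs between compounds; nearly all actives have a fitted effect of over 50% in size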)
# In short: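 Decreased RORE-driven luciferase luminescence indicates antagonism. Tet-on RORγ CHO cells received compound, then 1 uM final doxycycline 2 h later; signal read after 16 h incubation.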
# [8] = qHTS assay to identify small molecule agonists of the AP-1 signaling pathway - cell viability counter screen (AID 1159525); note: nearly all actives have a fitted effect of over 55% in size
# In short: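 Each titration point was normalised to DMSO and tetra n-octyl ammonium bromide controls. The read was Cell Titer Glo luminescence after 30 min at RT, following 5 h compound exposure of ME-180 AP-1-bla cells at 37 °C.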
# [9] = qHTS assay to identify small molecule agonists of the AP-1 signaling pathway (AID 1159526)
# [10] = qHTS assay to identify small molecule antagonists of the vitamin D receptor (VDR) signaling pathway - cell viability counter screen (AID 743225; active = well fitted curve in the direction sought with a large enough effect in the repeat runs; an effect the other way counts as inactive or inconclusive; note: nearly all actives have a fitted effect of over 50% in size)
# In short: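 Parallel cytotoxicity test: VDR-UAS-bla HEK 293T, 3 nM (final) 1-alpha,25-dihydroxyvitamin D3 with test compound, 16 h, 37C. Endpoint is CellTiter-Glo luminescence in the same wells.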
Structure (SMILES),Potency [1],outcome [2],outcome [3],outcome [4],Potency [5],outcome [6],outcome [7],outcome [8],outcome [9],outcome [10],"activity, negative = cytotoxicity [6]","activity change, negative = inhibition [7]","viability change, negative = cytotoxic [8]",activation [9]
CC(C)=CCOC(=O)c1ccccc1,inactive,inactive,inactive,inactive,inactive,inactive,inactive,inactive,inactive,,,,,
COC(=O)[C@@H]1[C@H]2C[C@H]3c4[nH]c5ccccc5c4CCN3C[C@@H]2CC[C@@H]1O,inactive,inactive,inactive,inactive,inactive,inactive,inactive,inactive,inactive,inactive,,,,
CCNC(=O)C1CC(C)CCC1C(C)C (stereo not drawn),inactive,inactive,inactive,inactive,inactive,inactive,inactive,inactive,inactive,inactive,,,,
COCCOCCOCCOCCOCCO,inactive,inactive,inactive,inactive,inactive,inactive,inactive,inactive,inactive,inactive,,,,
Nc1ncnc(Nc2ccccc2)n1,inactive,inactive,inactive,inactive,inactive,inactive,inactive,inactive,inactive,inactive,,,,
Nc1cccc(O)c1,,inactive,inactive,inactive,inactive,inactive,inactive,inactive,inactive,,,,,
C#CC(C)N(C)C(=O)Nc1ccc(Cl)cc1 (stereo not drawn),inactive,inactive,inactive,inactive,inactive,inactive,inactive,inactive,inactive,,,,,
CC(=O)c1sc(C)nc1C,,inactive,inactive,inactive,inactive,inactive,inactive,inactive,inactive,,,,,
O=C(NCCN1CCOCC1)c1ccc(Cl)cc1,,inactive,inactive,inactive,inactive,inactive,inactive,inactive,inactive,,,,,
CCCCCCOc1ccccc1C(N)=O,,inactive,inactive,inactive,inactive,inactive,inactive,inactive,inactive,,,,,
CC(C)NCC(O)COc1cccc2[nH]ccc12 (stereo not drawn),inactive,inactive,inactive,inactive,inactive,inactive,inactive,inactive,inactive,inactive,,,,
CN(C)C(=O)CNC(=O)Cc1ccccc1,inactive,inactive,inactive,inactive,inactive,inactive,inactive,inactive,inactive,,,,,
N[C@@H](CCC(=O)N[C@@H](CS)C(=O)NCC(=O)O)C(=O)O,inactive,inactive,inactive,inactive,inactive,,,,,inactive,4.19% [at 19 µM],-1.88% [at 19 µM],4.13% [at 15.8 µM],1.13% [at 15.8 µM]
O=C(/N=N/C(=O)OCc1ccccc1)OCc1ccccc1,inactive,inactive,inactive,inactive,inactive,inactive,inactive,inactive,inactive,,,,,
NCCN1CCOCC1,,inactive,inactive,inactive,inactive,inactive,inactive,inactive,inactive,,,,,
CC(C)(C)c1cc(CCC(=O)NN)cc(C(C)(C)C)c1O,inactive,inactive,inactive,inactive,inactive,inactive,inactive,inactive,inactive,,,,,
O=C(NCC(O)CO)c1c(I)c(C(=O)NCC(O)CO)c(I)c(N(CCO)C(=O)CO)c1I (stereo not drawn),inactive,inactive,inactive,inactive,inactive,inactive,inactive,inactive,inactive,,,,,
N[C@@H](CCC(=O)Nc1ccc([N+](=O)[O-])cc1)C(=O)O,inactive,inactive,inactive,inactive,inactive,inactive,inactive,inactive,inactive,,,,,
CC/C=C\CC1=C(C)CCC1=O,,inactive,inactive,inactive,inactive,inactive,inactive,inactive,inactive,,,,,
Cc1cc(Cl)c(C)cc1Cl,inactive,inactive,inactive,inactive,54.9 µM (active),inactive,inactive,inactive,inactive,inactive,,,,
CC1(CO)CN(c2ccccc2)NC1=O (stereo not drawn),,inactive,inactive,inactive,inactive,inactive,inactive,inactive,inactive,,,,,
Cc1ccc(C=O)cc1C,inactive,inactive,inactive,inactive,inactive,inactive,inactive,inactive,inactive,inactive,,,,
CCCCC(CC)COCCO (stereo not drawn),,inactive,inactive,inactive,inactive,inactive,inactive,inactive,inactive,,,,,
C[C@@H](O)[C@H]1C(=O)N2C(C(=O)O)=C(SCCN=CN)C[C@H]12,,inactive,inactive,inactive,inactive,inactive,inactive,inactive,inactive,,,,,
O=C1c2ccccc2C(=O)c2cc(S(=O)(=O)O)ccc21,inactive,inactive,inactive,inactive,inactive,inactive,inactive,inactive,inactive,,,,,
CC(C)(C)c1nnc(NS(=O)(=O)c2ccc(N)cc2)s1,inactive,inactive,inactive,inactive,inactive,inactive,inactive,inactive,inactive,,,,,

# — PubChem BioAssay (Tox21)
